The values below come from paper PMC7862700, “An all-to-all approach to the identification of sequence-specific readers for epigenetic DNA modifications on cytosine”.

Assay in all cases: DAPPL (digital affinity profiling via proximity ligation, sequencing); 10 mM Tris-HCl pH 7.5, 50 mM NaCl, 1 mM DTT, 4% glycerol, room temperature, 30 min; GST-TFs on glutathione beads, 16-mer random dsDNA library, 0.1% formaldehyde crosslink after washing; high values mean tight binding
Conditions in all cases: protein: recombinant; tags: N-terminal GST; dsDNA, one strand shown

The target in one assay is T1, ELK1 (Homo sapiens, UniProt P19419 1-428).
T1 sequence: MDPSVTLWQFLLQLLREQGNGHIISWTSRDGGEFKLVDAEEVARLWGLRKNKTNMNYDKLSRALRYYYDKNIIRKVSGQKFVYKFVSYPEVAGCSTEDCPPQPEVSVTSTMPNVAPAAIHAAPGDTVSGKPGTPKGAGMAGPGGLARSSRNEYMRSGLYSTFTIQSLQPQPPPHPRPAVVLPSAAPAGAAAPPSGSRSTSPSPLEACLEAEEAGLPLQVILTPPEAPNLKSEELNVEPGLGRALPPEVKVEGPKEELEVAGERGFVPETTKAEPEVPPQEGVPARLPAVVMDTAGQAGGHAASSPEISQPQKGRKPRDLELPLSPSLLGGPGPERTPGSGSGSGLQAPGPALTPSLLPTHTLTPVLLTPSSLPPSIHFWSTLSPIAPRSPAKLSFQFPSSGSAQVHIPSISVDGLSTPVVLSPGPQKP
A digest of the protocol:
(§1)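 Each value of binding signal is a hexamer's read frequency for a factor divided by the same hexamer's frequency in the tag-only sample. Barcoded, bead-captured GST fusions of human transcription factors made in yeast were pooled with that sample and incubated with 200 nmole of a random double-stranded 16-mer DNA library in Tris/NaCl/DTT/glycerol buffer at room temperature for 30 min. Washing, 0.1% formaldehyde crosslinking, proximity ligation, PCR and Illumina NextSeq500 sequencing followed.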

In the next assay the target is T2, GABPA (Homo sapiens, UniProt Q06546 1-454).
T2 sequence: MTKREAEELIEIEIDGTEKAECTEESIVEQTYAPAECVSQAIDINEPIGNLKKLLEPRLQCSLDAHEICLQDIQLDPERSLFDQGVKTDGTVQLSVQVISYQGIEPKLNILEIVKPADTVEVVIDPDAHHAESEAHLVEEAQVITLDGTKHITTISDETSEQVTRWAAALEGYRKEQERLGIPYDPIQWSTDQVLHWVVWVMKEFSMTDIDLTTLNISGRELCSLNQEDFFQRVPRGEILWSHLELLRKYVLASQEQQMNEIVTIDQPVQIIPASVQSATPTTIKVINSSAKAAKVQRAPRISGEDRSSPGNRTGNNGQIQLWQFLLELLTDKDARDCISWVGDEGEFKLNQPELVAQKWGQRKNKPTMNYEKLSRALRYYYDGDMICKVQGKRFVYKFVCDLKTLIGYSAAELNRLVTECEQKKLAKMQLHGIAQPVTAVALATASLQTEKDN
In outline:
as §1

The target in another assay is ELF1 (Homo sapiens, UniProt P32519 1-619). In outline: as §1
ELF1, sequence (P32519 whole entry): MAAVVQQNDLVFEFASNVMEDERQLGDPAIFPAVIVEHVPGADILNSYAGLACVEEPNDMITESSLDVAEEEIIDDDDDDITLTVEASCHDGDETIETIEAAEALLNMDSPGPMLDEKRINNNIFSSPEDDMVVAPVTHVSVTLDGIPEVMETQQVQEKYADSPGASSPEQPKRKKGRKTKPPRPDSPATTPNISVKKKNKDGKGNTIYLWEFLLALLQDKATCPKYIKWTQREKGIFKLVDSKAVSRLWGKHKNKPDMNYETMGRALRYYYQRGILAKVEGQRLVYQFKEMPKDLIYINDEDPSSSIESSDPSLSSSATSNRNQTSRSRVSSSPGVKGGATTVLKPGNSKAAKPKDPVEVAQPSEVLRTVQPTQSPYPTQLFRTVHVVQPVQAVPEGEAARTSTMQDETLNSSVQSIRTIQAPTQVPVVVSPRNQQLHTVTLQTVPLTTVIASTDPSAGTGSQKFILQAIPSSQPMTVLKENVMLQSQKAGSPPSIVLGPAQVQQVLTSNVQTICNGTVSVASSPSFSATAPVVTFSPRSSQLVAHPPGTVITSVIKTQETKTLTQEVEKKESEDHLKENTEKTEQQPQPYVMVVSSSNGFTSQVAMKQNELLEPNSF
For a further assay, the target named is T3, EHF (Homo sapiens, UniProt Q9NZC4 1-300).
T3 sequence: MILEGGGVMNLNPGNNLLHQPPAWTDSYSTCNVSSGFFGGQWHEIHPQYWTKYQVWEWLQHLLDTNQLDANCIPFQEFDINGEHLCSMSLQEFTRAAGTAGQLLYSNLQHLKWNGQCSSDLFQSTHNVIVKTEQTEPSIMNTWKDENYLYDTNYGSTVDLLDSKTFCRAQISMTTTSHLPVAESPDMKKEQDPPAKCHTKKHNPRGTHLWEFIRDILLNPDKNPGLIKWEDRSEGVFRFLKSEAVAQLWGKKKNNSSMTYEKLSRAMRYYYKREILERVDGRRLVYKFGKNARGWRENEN
A digest of the protocol: as §1

In a further assay the target is SPI1 (Homo sapiens, UniProt P17947 1-270). In outline: as §1
The next assay deals with SPIB (Homo sapiens, UniProt Q01892 1-262). In outline: as §1
SPIB, sequence (Q01892 whole entry): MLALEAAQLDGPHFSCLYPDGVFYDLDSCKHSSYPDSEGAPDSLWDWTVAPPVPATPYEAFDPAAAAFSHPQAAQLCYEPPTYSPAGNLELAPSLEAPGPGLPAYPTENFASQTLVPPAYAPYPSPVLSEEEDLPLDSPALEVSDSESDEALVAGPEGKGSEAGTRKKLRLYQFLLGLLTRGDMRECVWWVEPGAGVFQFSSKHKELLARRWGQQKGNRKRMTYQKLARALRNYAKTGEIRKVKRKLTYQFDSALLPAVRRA
A further assay deals with T4, SPIC (Homo sapiens, UniProt Q8N5J4 1-248).
T4 sequence: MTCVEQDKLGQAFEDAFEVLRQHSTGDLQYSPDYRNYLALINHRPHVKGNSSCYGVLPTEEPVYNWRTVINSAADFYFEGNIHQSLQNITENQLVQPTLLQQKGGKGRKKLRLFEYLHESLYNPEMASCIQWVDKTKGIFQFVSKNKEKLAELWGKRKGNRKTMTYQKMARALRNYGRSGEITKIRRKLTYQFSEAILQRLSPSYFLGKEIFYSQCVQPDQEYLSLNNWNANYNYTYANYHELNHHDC
A digest of the protocol: as §1

The target of the next assay is ELF4 (Homo sapiens, UniProt Q99607 1-663). A digest of the protocol: as §1
ELF4, sequence (Q99607 whole entry): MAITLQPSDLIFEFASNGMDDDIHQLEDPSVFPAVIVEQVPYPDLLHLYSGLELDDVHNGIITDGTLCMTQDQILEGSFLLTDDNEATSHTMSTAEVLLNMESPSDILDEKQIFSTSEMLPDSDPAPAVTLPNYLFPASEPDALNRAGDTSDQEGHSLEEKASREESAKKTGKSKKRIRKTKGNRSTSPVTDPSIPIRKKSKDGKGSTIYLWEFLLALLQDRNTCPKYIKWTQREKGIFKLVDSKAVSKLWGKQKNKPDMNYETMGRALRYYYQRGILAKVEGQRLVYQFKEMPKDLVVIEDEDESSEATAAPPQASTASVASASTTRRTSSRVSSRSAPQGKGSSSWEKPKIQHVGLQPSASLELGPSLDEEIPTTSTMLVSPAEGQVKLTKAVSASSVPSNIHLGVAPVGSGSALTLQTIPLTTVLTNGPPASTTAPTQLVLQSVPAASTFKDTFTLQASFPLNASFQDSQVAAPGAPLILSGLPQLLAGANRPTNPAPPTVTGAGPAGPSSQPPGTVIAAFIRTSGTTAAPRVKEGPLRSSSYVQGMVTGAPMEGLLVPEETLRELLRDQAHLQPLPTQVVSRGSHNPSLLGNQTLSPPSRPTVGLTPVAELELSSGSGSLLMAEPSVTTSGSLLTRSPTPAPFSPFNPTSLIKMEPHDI
The target in a further assay is T5, ERF (Homo sapiens, UniProt P50548 1-548).
T5 sequence: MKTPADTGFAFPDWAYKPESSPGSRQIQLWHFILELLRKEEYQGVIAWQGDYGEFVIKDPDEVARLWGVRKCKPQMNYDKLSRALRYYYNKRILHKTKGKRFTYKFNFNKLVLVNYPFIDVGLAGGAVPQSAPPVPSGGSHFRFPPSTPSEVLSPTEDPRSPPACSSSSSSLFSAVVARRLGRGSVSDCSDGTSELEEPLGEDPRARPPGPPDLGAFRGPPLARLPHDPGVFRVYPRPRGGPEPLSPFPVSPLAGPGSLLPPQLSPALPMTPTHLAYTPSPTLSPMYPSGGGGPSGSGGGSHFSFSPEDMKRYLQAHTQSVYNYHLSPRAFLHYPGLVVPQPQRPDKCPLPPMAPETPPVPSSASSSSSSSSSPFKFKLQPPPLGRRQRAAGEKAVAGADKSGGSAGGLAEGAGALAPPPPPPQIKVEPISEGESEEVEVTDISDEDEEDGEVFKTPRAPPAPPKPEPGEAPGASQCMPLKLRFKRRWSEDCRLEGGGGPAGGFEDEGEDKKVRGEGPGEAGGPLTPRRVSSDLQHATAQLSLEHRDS
In outline: as §1

A further assay addresses T6, SPDEF (Homo sapiens, UniProt O95238 1-335).
T6 sequence: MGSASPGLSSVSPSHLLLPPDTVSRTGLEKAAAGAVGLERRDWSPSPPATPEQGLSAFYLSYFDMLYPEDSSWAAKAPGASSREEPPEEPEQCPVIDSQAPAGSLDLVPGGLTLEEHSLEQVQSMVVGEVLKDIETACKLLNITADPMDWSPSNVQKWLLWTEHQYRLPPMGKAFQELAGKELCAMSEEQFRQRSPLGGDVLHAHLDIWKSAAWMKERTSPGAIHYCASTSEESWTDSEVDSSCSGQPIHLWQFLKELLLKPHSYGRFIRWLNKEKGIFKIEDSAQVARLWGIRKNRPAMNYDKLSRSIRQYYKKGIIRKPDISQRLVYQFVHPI
In outline: as §1

A further assay addresses T7, ETV7 (Homo sapiens, UniProt Q9Y603 1-341).
T7 sequence: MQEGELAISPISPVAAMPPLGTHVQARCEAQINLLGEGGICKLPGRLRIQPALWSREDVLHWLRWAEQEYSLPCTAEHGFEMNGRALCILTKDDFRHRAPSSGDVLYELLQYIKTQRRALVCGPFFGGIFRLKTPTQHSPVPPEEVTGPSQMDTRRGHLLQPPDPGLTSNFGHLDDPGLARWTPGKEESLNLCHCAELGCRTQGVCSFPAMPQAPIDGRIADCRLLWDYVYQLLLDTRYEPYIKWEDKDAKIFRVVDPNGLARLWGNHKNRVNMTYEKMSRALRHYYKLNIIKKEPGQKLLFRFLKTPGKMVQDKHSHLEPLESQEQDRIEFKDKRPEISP
In outline: as §1

The target in a further assay is T8, ETV3 (Homo sapiens, UniProt P41162-2 1-143).
T8 sequence: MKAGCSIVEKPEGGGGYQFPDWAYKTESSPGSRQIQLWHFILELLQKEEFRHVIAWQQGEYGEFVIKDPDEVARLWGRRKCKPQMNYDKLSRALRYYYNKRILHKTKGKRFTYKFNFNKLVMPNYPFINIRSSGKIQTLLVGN
In outline: as §1

For another assay, the target named is ETV6 (Homo sapiens, UniProt P41212 1-452). A digest of the protocol:
as §1

ETV6, sequence (P41212 whole entry): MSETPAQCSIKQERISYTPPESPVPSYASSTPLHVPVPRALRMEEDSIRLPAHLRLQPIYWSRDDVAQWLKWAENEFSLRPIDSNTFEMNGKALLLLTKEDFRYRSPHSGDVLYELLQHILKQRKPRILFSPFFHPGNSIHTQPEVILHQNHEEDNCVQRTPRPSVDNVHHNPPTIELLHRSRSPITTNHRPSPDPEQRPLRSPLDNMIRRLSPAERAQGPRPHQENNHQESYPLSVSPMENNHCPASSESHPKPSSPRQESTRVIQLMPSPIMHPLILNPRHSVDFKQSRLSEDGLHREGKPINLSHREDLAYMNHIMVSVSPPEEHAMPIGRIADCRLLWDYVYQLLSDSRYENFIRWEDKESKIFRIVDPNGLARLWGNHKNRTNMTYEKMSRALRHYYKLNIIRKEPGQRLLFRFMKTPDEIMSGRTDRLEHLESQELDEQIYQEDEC

In the case of TTAAGA, the binding signal in the assay with ELK1 is 1.05 fold enrichment (6-mer frequency, TF over GST control); with GABPA, 1.09 fold enrichment (6-mer frequency, TF over GST control); with ELF1, 1.05 fold enrichment (6-mer frequency, TF over GST control); in the assay with EHF it was 1.05 fold enrichment (6-mer frequency, TF over GST control); with SPI1 it was 1.03 fold enrichment (6-mer frequency, TF over GST control); in the assay with SPIB it was 1.07 fold enrichment (6-mer frequency, TF over GST control). For the same sequence, the binding signal with SPIC is 1.12 fold enrichment (6-mer frequency, TF over GST control); in the assay with ELF4 it was 1.05 fold enrichment (6-mer frequency, TF over GST control); with ERF it was 1.08 fold enrichment (6-mer frequency, TF over GST control); in the assay with SPDEF it was 1.06 fold enrichment (6-mer frequency, TF over GST control); in the assay with ETV7 it was 1.13 fold enrichment (6-mer frequency, TF over GST control); with ETV3, 1.05 fold enrichment (6-mer frequency, TF over GST control). In the assay with ETV6, the binding signal is 1.05 fold enrichment (6-mer frequency, TF over GST control).
